Compound activity: PubChem BioAssay, several laboratories
PP1 inh = blocks human PP1-alpha phosphatase, a PP5 counter-screen; purified PP1alpha, OMFP fluorescence; inhibition, % at 6.7 µM; hit rate 0.9% among 320,000;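 active means inhibition above the mean inhibition of all tested compounds plus 3 SD, computed separately for each screening campaign, cut at about 15% in these data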
Target sequence (P62136 whole entry, looked up): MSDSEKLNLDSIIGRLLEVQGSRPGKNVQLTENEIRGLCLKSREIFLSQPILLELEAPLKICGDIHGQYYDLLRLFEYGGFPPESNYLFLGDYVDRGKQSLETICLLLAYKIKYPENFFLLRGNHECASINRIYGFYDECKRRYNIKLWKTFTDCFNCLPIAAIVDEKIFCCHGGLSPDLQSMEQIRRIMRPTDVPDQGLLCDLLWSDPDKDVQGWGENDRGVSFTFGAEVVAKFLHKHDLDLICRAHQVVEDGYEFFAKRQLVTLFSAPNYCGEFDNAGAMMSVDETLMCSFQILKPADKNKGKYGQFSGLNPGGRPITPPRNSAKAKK
ATG4B inhibitor = blocks human ATG4B protease cleavage of LC3 substrate; Q9Y4P1; ATG4B cleavage of LC3-PLA2, NBD-HPC fluorescence, 1 h; inhibition, % at 8.33 µM; hit rate 0.51% among 340,000; AID 504462; in the data active means inhibition above about 40%
PP5 primary = blocks human protein phosphatase 5 activity | P53041 | purified PP5c, OMFP substrate fluorescence | inhibition, % at 6.7 µM | hit rate 0.18% among 320,000 | AID 1987;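 active means inhibition above the campaign's mean inhibition across all tested compounds plus 3 SD, cut at about 9.5% in these data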;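 further: 0% = DMSO only and 100% = 100 µM cantharidin control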
Cardio protect = protects H9c2 cardiomyocytes from peroxide injury; AID 588492; H2O2 injury protection, ATPLite, 2 h; protection from H2O2 cell death, % at 20 µM; hit rate 0.63% among 360,000;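 active means compounds giving at least 50% protection of heart cells from peroxide-induced death in the single-dose screen, raw or plate-pattern-corrected value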;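 further: 0% = DMSO wells with peroxide and 100% = DMSO wells without peroxide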
* = called active by the depositor; . = no result shown. The list is not random: actives were taken first. Their share in the collection is about 1.9%.

SMILES	PP1 inh	ATG4B inhibitor	PP5 primary	Cardio protect
CC(C)(C)S(=O)(=O)N1Cc2ccc(CO)cc2[C@@H]1CCO	.	3	.	-1
COc1ccc(NC(=O)c2ccc(=O)[nH]c2)cc1S(=O)(=O)N1CCOCC1	.	-4	.	9
CCCc1nnc(SCC(=O)Nc2ccccc2Cl)n1CC1CCCO1 (centres undefined)	3	5	-2	1
CCN1/C(=C/C=C/c2oc3ccc4ccccc4c3[n+]2CC)Oc2ccc3ccccc3c21	49*	91*	-1	.
Cc1cc(N2C(=O)C(O)=C(C(=O)c3ccco3)C2c2cccc(O)c2)no1 (centres undefined)	-4	-6	-2	4
O=C(c1cc(F)c(F)cc1Cl)N1CCN(CCc2ccccc2)CC1	2	-1	-1	1
Cc1cc(=O)oc2cc(OCC(=O)N/N=C/c3cc([N+](=O)[O-])ccc3O)ccc12	-2	5	4	55*
O=C(NNC(=O)c1ncc(Cl)c(Cl)c1Cl)c1ccc(F)cc1	-4	4	0	78*
O=c1cc(-c2ccccc2)[nH]n1-c1nc2ccccc2[nH]1	17*	-1	0	13
C=CCn1c(C)cc(C2=NNC(=Nc3ccc(C)cc3)SC2)c1C	8	18	-1	-7
CC12CCC(C(=O)N(CSC(=S)N/N=C\c3ccccc3O)C1=O)C2(C)C (centres undefined)	2	-9	3	52*
O=S(=O)(N1CCOCC1)N1CCOCC1	0	7	3	-3
COc1ccccc1/C=N\Nc1cn[nH]c(=O)c1Cl	-1	-12	0	7
COc1cccc(/C=N/NC(=O)C(=O)NCc2cccnc2)c1O	-2	-4	3	79*
N#CC1=C(N)Oc2c(O)cc3ccccc3c2C1c1ccsc1 (centres undefined)	-3	-9	2	58*
CC(=NC1CC1)c1c(-c2ccccc2)[nH]n(-c2nc3ccccc3s2)c1=O	8	-13	0	2
O=C1CSC(=S)N1/N=C/c1cc(Br)c(O)c(Br)c1	-1	61*	-2	-9
O=C(Cc1cccc2ccccc12)Nc1nc(-c2cccc([N+](=O)[O-])c2)cs1	-1	-10	0	2
C[C@H](CO)N1C[C@H](C)[C@@H](CN(C)C(=O)Nc2ccc(C(F)(F)F)cc2)Oc2ccc(NC(=O)Nc3ccc(C(F)(F)F)cc3)cc2C1=O	.	-8	.	0
CCOC(=O)C1=C(CSc2nc3c(cc2C#N)CCC3)OC(N)=C(C#N)C1c1ccccc1 (centres undefined)	1	12	5	8
COC(=O)c1cccc(Nc2nc(-c3ccncc3)nc3ccccc23)c1	-8	-2	-10	40
Cc1cc(=O)[nH]c(N2CCOCC2)n1	-2	4	3	-4
N#Cc1ccc(CC(=O)c2ccccc2)[nH]c1=O	.	-8	.	2
Cc1nn(-c2ccccc2)c(C)c1/C=N/NC(=O)c1cc(C2CC2)[nH]n1	-5	4	1	60*
COc1ccc(-c2ccc(/C=N/NC(=O)Cc3nnc(N)s3)o2)cc1Cl	0	-8	0	10
SMILES	PP1 inh	ATG4B inhibitor	PP5 primary	Cardio protect
CSc1nc(SCC(=O)NC(c2ccccc2)c2ccccc2)c2c3c(sc2n1)CN(C)CC3	16*	2	3	-2
O=C(Cc1ccccc1[N+](=O)[O-])OCC(=O)c1ccccc1Br	.	24	.	3
CC(C)(C)OC(=O)C[C@@H]1C/C=C\C[C@@H](CC(=O)N[C@@H](CO)Cc2ccccc2)C(=O)NC[C@@H](c2ccccc2)OC1=O	.	-4	.	65*
Clc1cccc(Nc2nc(-c3ccncc3)cs2)c1	17*	-14	3	-16
O=c1[nH]c(-c2cccnc2)nc2ccccc12	-2	-12	1	47*
COc1cccc(CN2CCN(C(=O)c3cc(-c4cccnc4)nc4ccc(C)cc34)CC2)c1	-2	-10	0	50*
O=C(CSc1ccc(-c2ccccn2)nn1)N1CCCc2ccccc21	-4	-7	1	52*
O=C(COC(=O)Cc1n[nH]c(=O)c2ccccc12)Nc1ncc(Cl)cc1Cl	-1	-5	2	67*
O=C(N/N=C/c1ccncc1)c1ccc(NC(=O)c2ccc(Cl)cc2)cc1	30*	4	1	2
CCOc1ccc2[nH]c(C(=O)N/N=C/c3ccccc3OC)cc2c1	4	-7	3	22
CN(C)c1ncc(C2=C(Cl)C(=O)C(N3CCCC3)=C(Cl)C2=O)s1	17*	12	9	-17
O=C1C(=O)N(c2ccccn2)C(c2cccc([N+](=O)[O-])c2)/C1=C(/O)c1ccc(Br)cc1 (centres undefined)	10	7	0	0
O=C(N/N=C/c1ccccn1)c1[nH]c2ccc([N+](=O)[O-])cc2c1-c1ccccc1	13	-5	4	84*
O=C(CCNS(=O)(=O)c1ccccc1F)OCc1ccccc1Cl	.	9	.	6
O=C1CCCC(O)=C1N=Nc1cccc(C(=O)O)c1	-6	3	4	3
NS(=O)(=O)c1ccc(NC(=O)COC(=O)c2ccc(S(=O)(=O)N3CCOCC3)cc2)cc1	.	-15	.	0
Cc1ccc(CSc2ccc3nnc(-c4ccccn4)n3n2)cc1	16*	-5	0	45
CC(c1ccccc1)N1C(=O)/C(=C/c2ccncc2)SC1=S (centres undefined)	17*	-1	4	-13
COc1ccc(C(=O)N2CCCC(C)(C(=O)NS(=O)(=O)C3CC3)C2)c(OC)c1 (centres undefined)	.	.	.	1
NC(=O)c1c(NC(=O)Cn2nc(C(=O)O)c3ccccc3c2=O)sc2c1CCC2	9	5	1	54*
COc1cc(-c2ccc3c(=O)c4ccccc4n(C)c3c2)cc(OC)c1OC	0	-20	0	88*
CCOC(=O)c1cc2c(=O)n3cccc(C)c3nc2n(CCCOC)c1=NC(=O)c1cccnc1	-2	-11	1	101*
COc1cc(-c2cc(C(=O)NCc3ccco3)c3ccccc3n2)cc(OC)c1OC	1	-1	1	59*
CCOC(=O)C1=C(N)n2c(s/c(=C\c3ccncc3)c2=O)=C(C(=O)OCC)C1c1ccncc1 (centres undefined)	-1	-3	2	32
N#CCCN(C(=O)CSc1n[nH]c(=O)[nH]c1=O)c1ccccc1	.	-14	.	4
SMILES	PP1 inh	ATG4B inhibitor	PP5 primary	Cardio protect
COc1ccccc1C(=O)NC(=O)COC(=O)Cc1n[nH]c(=O)c2ccccc12	-5	-8	0	32
Cc1cccc(C)c1NC(=O)[C@@]1(CC(=O)O)CC(/C=C/c2ccccc2)=NO1	.	3	.	0
Cc1cccc(N(Cc2ccccc2)C(=O)Cc2ccc(S(=O)(=O)N3CCOCC3)s2)c1	17*	-3	0	5
Cc1sc2ncnc(SCc3ccc(C(=O)O)cc3)c2c1C	-2	-6	-1	0
CC(C)COc1ccc(C(=O)NNC(=O)c2ccc(=O)[nH]c2)cc1	2	6	4	-5
COc1cc(/C=N/n2c(-c3ccccc3)n[nH]c2=S)cc(OC)c1OC	-7	3	2	-3
CCOc1ccc(C(=O)Nc2cccc(-c3nc4cccnc4o3)c2)cc1Cl	-3	8	4	50*
C=CCCC(=O)N(C)CCO	0	-6	0	0
